Source: PubChem
Pf apPOL inh = Pf-apPOL DNA polymerase inhibition. Recombinant Pf-apPOL, molecular beacon fluorescence, 1.5 h. inhibition, % at 10 µM. hit rate 0.25% among 210,000
mHTT CaM bind = mHTT-calmodulin interaction abrogation | inhibition, % at 15 µM | AlphaScreen His-mHTT/GST-CaM binding, luminescence | AID 1671202 | hit rate 3.6% among 190,000;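 further: 0% = both proteins with DMSO and 100% = one protein alone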
An asterisk follows results filed as active; x = not tested or not shown. The list is not random: actives were taken first. Their share in the collection is about 3.5%. No stated cut-off is given here; in the data, active means inhibition above about 50%; inactive means the rest.

SMILES	Pf apPOL inh	mHTT CaM bind
CCC(=O)Nc1ccc2nc(-c3ccccc3)cc(OC)c2c1	-2	32
COc1ccc(Cl)cc1NC(=O)Nc1ccc2nc(C)cc(OC)c2c1	85*	97*
COc1ccc(C=C2Oc3c(ccc4c3CN(Cc3ccccn3)CO4)C2=O)c(OC)c1OC	-4	-6
CCc1onc(C)c1C1CCCN1C(=O)c1cc(C(C)C)on1 (centres undefined)	-4	-2
CN1C2CCC1CC(NC(=O)Nc1ccc(OC(F)(F)F)cc1)C2 (centres undefined)	-7	x
C=CCNC(=O)C(=O)NCc1ccc(F)cc1	-11	1
COc1ccc(NC(=O)c2cc(C(C)(C)C)n3nccc3n2)c(C)c1	-3	-9
Oc1ccc(Br)c2c1NC(c1ccc(Cl)cc1)C1CC=CC21 (centres undefined)	-1	100*
CCN(CC)c1ccc(NC(=O)c2ccc(OC)cc2OC)cc1	0	67*
CCCCNC(=O)c1c(Cl)nc(Cl)c(Cl)c1C	2	-6
COc1ccc(CC(=O)N2CCc3cn(C)c4cccc(c34)C2)cc1	-2	57*
O=C1C(Nc2cccc(C(F)(F)F)c2)=C(N2CCOCC2)C(=O)c2ccccc21	-10	66*
CN(C)c1ccc(C2C(C#N)=C(N)N(c3ccc(Br)cc3)C3=C2C(=O)CCC3)cc1 (centres undefined)	-1	100*
COc1ccc(OC)c2sc(N(CCN(C)C)C(=O)c3cccc(SC)c3)nc12	2	18
CCN(CC)CCCC(C)Nc1c2ccc(Cl)cc2nc2ccc(OC)cc12 (centres undefined)	62*	x
CC(C)CCNC(=O)CCC(=O)N1CCCn2nc(-c3cccn3C)cc21	-3	19
CC1=C(C(=O)NCCCN2CCN(c3ccc(F)cc3)CC2)C2(CCCCC2)OC1=O	0	4
COc1ccc(C2NC(=O)NC(C)=C2C(=O)Nc2ccc(C)c(Cl)c2)cc1OC (centres undefined)	0	54*
CCCOc1cccc(C(=O)Nc2cccc(F)c2)c1	0	-40
COc1ccc(S(=O)(=O)N=C2C=C(Nc3cccc(C)c3)C(=O)c3ccccc32)cc1	-16	91*
CCOc1ccc(C(=O)N2CCc3cc(OC)c(OC)cc3C2COc2ccccc2OC)cc1 (centres undefined)	1	73*
CCOC(=O)Oc1ccc2c(c1)C(C)=CC(C)(C)N2	-7	9
CCc1ccc(NC(=O)N2CC(CC)Oc3ccccc32)cc1 (centres undefined)	-3	-11
COc1cc(C2NC(=O)NC(C)=C2C(=O)Nc2ccc(F)c(F)c2)ccc1O (centres undefined)	-2	0
CCCCC(=O)NC(c1ccccc1OC)c1cc(Cl)c2cccnc2c1O (centres undefined)	-11	7
SMILES	Pf apPOL inh	mHTT CaM bind
CCOc1ccc(C2=NC3(CCN(C)CC3)NC(c3cc(Cl)ccc3O)C2)cc1 (centres undefined)	0	9
O=C1OC(c2cccc(Cl)c2)=N/C1=C\c1ccc(Br)cc1	13	4
O=C(Cc1ccc(-n2c(=O)[nH]c3ccccc3c2=O)cc1)N1CCN(c2ccccn2)CC1	0	2
CN(C)CCCNC(=O)c1ccc(F)cc1	0	2
COCCc1nnc(NC(=O)C(c2ccccc2)c2ccccc2)o1	-7	96*
Cc1ccnc(NC(=O)c2ccc(C(=O)Nc3cc(C)ccn3)cc2)c1	4	7
O=C1CC(NC(=O)c2nc3ccccc3s2)CN1 (centres undefined)	-3	-9
O=C(NCc1cccs1)c1ccc2ncnc(N3CCCCC3)c2c1	19	10
CCNS(=O)(=O)c1cccnc1Nc1cccc(Cl)c1	-2	-14
Cc1cc(C)c(S(=O)(=O)N2CCN(S(=O)(=O)c3cc(C)c(C)cc3C)C(C)C2)cc1C (centres undefined)	-1	-5
CCc1nc2ccc(-c3noc(Cc4cccs4)n3)cc2n1CC	-10	36
COc1cccc(C2=CC(c3cc(OC)c(OC)c(OC)c3)n3ncnc3N2)c1 (centres undefined)	14	28
COc1cccc2cc(-c3nc4ccccc4[nH]3)c(=N)oc12	75*	12
Oc1ccc2ccccc2c1N=Nc1ccccc1	x	84*
Cc1nc(C2CCCN2S(=O)(=O)c2ccc(Cl)s2)n[nH]1 (centres undefined)	-3	0
CC1=NOC(=O)/C1=C/c1ccc(OCc2ccc(C)cc2)c(Cl)c1	-5	33
CC(=O)CC(=O)N1CCOCC1	x	-6
Cc1ccc2nc3c(cc(C(=O)NCc4ccco4)c(=N)n3Cc3ccco3)c(=O)n2c1	-5	66*
O=C(CSc1nnc2c(n1)[nH]c1ccccc12)Nc1ccccc1	34	5
CSc1ccccc1C(=O)N1CCC(Cn2nc(C)cc2C)CC1	-9	-10
COc1ccc(-c2ccc(C=C3C(=O)OC(c4ccccc4)OC3=O)o2)c([N+](=O)[O-])c1 (centres undefined)	-3	3
COc1cccc(/C=C2\C(=O)NN(c3ccc(Br)cc3)C2=O)c1	1	7
O=C(NCCCc1ccccc1)c1ccn2c(-c3ccc(F)cc3)nnc2c1	1	0
CC(=O)Nc1nonc1N1C(=N)S/C(=C\c2ccc(-c3cccc(C(F)(F)F)c3)o2)C1=O	-13	56*
CC(C)(C)c1ccc(OCC(=O)Nc2ccc3oc(-c4ccncc4)nc3c2)cc1	68*	3
